{
  "source": "PubChem BioAssay (NCATS)",
  "note": "Inconclusive results are not listed. A number with no mark means an inactive call. Active and inactive are the calls of the source. Calls follow the shape of the dose curve; as a rule, active = well fitted inhibition curve with a large enough effect; inconclusive = small, poorly fitted or top-dose-only effect; inactive = flat fitted curve, though single readings scatter. % is scaled to controls: 0 for no effect and ±100 for the full control effect; potency is read from the fitted curve at half-maximal effect.",
  "data": [
    {"experiment": "P-glycoprotein substrates identified in KB-8-5-11 adenocarcinoma cell line, qHTS therapeutic library screen (AID 1346987); also: nearly all actives have a fitted effect of over 65% in size", "settings": "KB-8-5-11 (P-gp overexpressing) viability, CellTiter-Glo, 72 h; series mostly up to 44.5 µM; activity change, negative = cytotoxicity: at the top concentration", "source_text": "The ATP-binding cassette transporters P-glycoprotein (P-gp) is known to limit brain penetration of many chemotherapy drugs. […] As such, we developed a high-throughput screen (HTS) to identify substrates of P-gp from a series of chemical libraries including the National Center for Advancing Translational Sciences Pharmaceutical Collection NPC, 2,816 compounds), testing a total of 10,804 compounds, most of which have known mechanisms of action. We used the CellTiter-Glo viability assay to test library compounds against the parental KB-3-1 human cervical adenocarcinoma cell line and the colchicine-selected sub-line KB-8-5-11 that over-expresses P-gp. KB-8-5-11 cells were also tested in the presence of a P-gp inhibitor (tariquidar) to assess reversability of transporter-mediated resistance. Of the tested compounds, a total of 90 P-gp substrates were identified including 55 newly identified P-gp substrates. Substrates were confirmed using an orthogonal killing assay against HEK-293 cells transfected with P-gp. As exemplars, we confirmed that […] (cyclin-dependent kinase inhibitor); AT9283, (Janus kinase 2/3 inhibitor); ispinesib (kinesin spindle protein inhibitor); gedatolisib (PKI-587, phosphoinositide 3-kinase/mammalian target of rampamycin inhibitor); GSK-690693 (AKT inhibitor); and KW-2478 (heat shock protein 90 inhibitor) were substrates , and direct ATPase stimulation was assessed. ABCG2 was also found to confer high levels of resistance to AT9283, GSK-690693 and gedatolisib, while ispinesib, AT7519 and KW-2478 were weaker substrates.\nThe HeLa derivative cell line, KB-3-1, and its colchicine-selected, P-gp-overexpressing subline, KB-8-5-11 were maintained in DMEM with 10% FCS and Pen/Strep with glutamine at 37 degree C in 5% CO2. For KB-8-5-11 cells, colchicine was added to the medium at a concentration of 100 ng/mL. HEK-293 cells transfected with empty vector (pcDNA) or vector containing human ABCB1 (MDR-19) or ABCG2 (R-5) have been described previously (Robey, Lin, Qiu, Chan & Bates, 2011) and were maintained in EMEM supplemented with 10% FCS, Pen/Strep and glutamine with 2 mg/ml G418 to select for the expression of the transporter. Cultures were confirmed to be free of mycoplasma infection using the MycoAlert Mycoplasma Detection Kit (Lonza, Walkersville, MD). For the screen, assay medium was identical to culture medium except for KB-8-5-11 where colchicine was excluded from the medium.\nAll cell lines were plated into 1536-well plates at 500 cells/well in 5 uL media. Compounds were then pinned in dose-response using a 1536-head pin tool (Kalypsis, San Diego, CA) and plates were incubated at 37 degree C in 5% CO2 for an additional 72 h. CellTiter-Glo reagent (Promega) was dispensed into the wells, incubated for 5 min and luminescence was read on a ViewLux instrument (Perkin-Elmer). Cytotoxic compounds were defined as those that yielded a curve class of -1.1, -1.2, -2.1, -2.2, -2.3, or -2.4, a maximum response of >50% and an AC50 of < 10 uM. Cherry-picked hits from screening analysis were tested with both the KB pair of cell lines, and the pcDNA (empty vector control) and MDR-19 (P-gp overexpressing) pair were tested, in the absence and presence of tariquidar.", "values": [
      {"smiles": "CC(C)CC1NC(=O)C(C)NC(=O)C(CC(C)C)OC(=O)CCCNC1=O", "note": "(stereo not given)", "outcome": "inactive"},
      {"smiles": "OC[C@H]1O[C@@H](Oc2cc(O)c3c(c2)O[C@@H](c2ccc(O)cc2)[C@H](O)C3)[C@H](O)[C@@H](O)[C@@H]1O", "outcome": "inactive [at 17.3 µM]"},
      {"smiles": "Cc1c(CN2CCN(C(=O)C(C)O)CC2)sc2c(N3CCOCC3)nc(-c3cnc(N)nc3)nc12", "note": "(stereo not given)", "Potency": "0.82 µM (active)"},
      {"smiles": "CCS(=O)(=O)N1CCN(c2ccc(Nc3ncc(C(N)=O)c(NC4CC4)n3)cc2)CC1", "Potency": "7.31 µM (active)"},
      {"smiles": "C[C@H](NC(=O)CCc1nc2ccccc2c(=O)[nH]1)c1ccccc1", "activity change, negative = cytotoxicity": "-18.6%"},
      {"smiles": "CC(C)N(CCCCOCC(=O)NS(C)(=O)=O)c1cnc(-c2ccccc2)c(-c2ccccc2)n1", "outcome": "inactive"},
      {"smiles": "COC(=O)C12CCC(C)C(C)C1C1=CCC3C4(C)CCC(OC(C)=O)C(C)(C)C4CCC3(C)C1(C)CC2", "note": "(stereo not given)", "activity change, negative = cytotoxicity": "0.509% [at 17.3 µM]"},
      {"smiles": "CC(C)CC(=O)OC1OC=C(CO[C@@H]2O[C@H](CO)[C@@H](O)[C@H](O)[C@H]2O)C2CC(O)C(O)(CO)C12", "note": "(stereo not given in full)", "activity change, negative = cytotoxicity": "8.74% [at 17.3 µM]"},
      {"smiles": "CCN1CCN(Cc2ccc(NC(=O)c3ccc(C)c(/C=C/c4cnc5[nH]ccc5c4OC)c3)cc2C(F)(F)F)CC1", "Potency": "23.1 µM (active)"},
      {"smiles": "NCc1ccc(Nc2ncc(F)c(Nc3ccccc3)n2)cc1", "Potency": "5.8 µM (active)"},
      {"smiles": "CN(C)c1nc(NC2CCC(NC(=O)c3ccc(F)c(F)c3)CC2)nc2ccccc12", "note": "(stereo not given)", "Potency": "20.6 µM (active)"},
      {"smiles": "C=C1C(OC(C)=O)CCC2(C)CC3(OC)OC(=O)C(C)=C3CC12", "note": "(stereo not given)", "activity change, negative = cytotoxicity": "-0.886%"},
      {"smiles": "Nc1ccc(-c2cccc3c(=O)cc(N4CCOCC4)oc23)cc1", "Potency": "6.51 µM (active)"},
      {"smiles": "CC(NC(=O)C(O)C(C)C)C(=O)NC1C(=O)N(C)CCc2ccccc21", "note": "(stereo not given)", "activity change, negative = cytotoxicity": "5.18%"},
      {"smiles": "NC(=O)c1cccc(-c2cc(OC(=O)NC3CCCCC3)ccc2O)c1", "activity change, negative = cytotoxicity": "-7.82%"},
      {"smiles": "CC(C)=C/C=C\\[C@H](C)[C@H]1CC[C@]2(C)C[C@@H]3C(C)=CC(=O)C3/C(CO)=C\\C[C@@H]12", "note": "(stereo not given in full)", "activity change, negative = cytotoxicity": "-5.58%"},
      {"smiles": "CC1(C)[C@@H](O)CC[C@]2(C)[C@H]3CC=C4[C@@H]5C[C@](C)(C(=O)O)CC[C@]5(C)CC[C@@]4(C)[C@]3(C)CC[C@@H]12", "activity change, negative = cytotoxicity": "4.73%"},
      {"smiles": "Cc1ccc(C)c(OCCn2cc(C(=O)O)c3ccccc32)c1", "activity change, negative = cytotoxicity": "4.01%"},
      {"smiles": "COc1cc([C@H]2c3cc(O)c(OC)cc3C[C@@H](CO[C@@H]3O[C@H](CO)[C@@H](O)[C@H](O)[C@H]3O)[C@@H]2CO)ccc1O", "activity change, negative = cytotoxicity": "9.89% [at 17.3 µM]"},
      {"smiles": "O=C(COc1cccc2c(=O)[nH]ccc12)c1ccccc1", "activity change, negative = cytotoxicity": "-9.03%"},
      {"smiles": "COc1ccc(-c2ccc(-c3cn(C(=O)N4CCCCC4c4ccccc4)nn3)cc2)cc1", "note": "(stereo not given)", "activity change, negative = cytotoxicity": "-26.2%"},
      {"smiles": "[N-]=[N+]=N[C@]1(CO)O[C@@H](n2ccc(=O)[nH]c2=O)[C@@H](O)[C@@H]1O", "outcome": "inactive"},
      {"smiles": "CC(=O)OC/C=C(\\C)C(CC1C(C)=C(OC(C)=O)C(=O)C2C(C)(C)C(O)CCC12C)OC(C)=O", "note": "(stereo not given)", "outcome": "inactive [at 17.3 µM]"},
      {"smiles": "CCC1C(=O)OC23C=C[C@@H]4C(C(=O)O)=CO[C@H](O[C@@H]12)[C@@H]43", "note": "(stereo not given in full)", "activity change, negative = cytotoxicity": "-24.6%"},
      {"smiles": "Clc1cc2c(NC3CCCC3)nnc(-c3ccncc3)c2cc1Cl", "activity change, negative = cytotoxicity": "-18.6% [at 17.3 µM]"},
      {"smiles": "CN(C)C1CCN(C(=O)c2ccc(NC(=O)Nc3ccc(-c4nc(N5CCOCC5)nc(N5CCOCC5)n4)cc3)cc2)CC1", "activity change, negative = cytotoxicity": "-11.8%"},
      {"smiles": "C=C1C[C@]23C[C@H]1CC[C@H]2[C@@]12CC[C@H](O)[C@@](C)(C(=O)O1)[C@H]2[C@@H]3C(=O)O", "activity change, negative = cytotoxicity": "5%"},
      {"smiles": "O=C(CO)[C@@H](O)[C@H](O[C@@H]1O[C@H](CO)[C@H](O)[C@H](O)[C@H]1O)[C@H](O)CO", "activity change, negative = cytotoxicity": "3.94%"},
      {"smiles": "C=C1C(=O)OC2CC3(C)C(CC12)C(C)=CC(O)C3OC(C)=O", "note": "(stereo not given)", "outcome": "inactive"},
      {"smiles": "COC(=O)C1=C2Nc3ccccc3C23CCN2CCCC(C(C)O)(C1)C23", "note": "(stereo not given)", "activity change, negative = cytotoxicity": "0.215%"},
      {"smiles": "CCC[C@@H]1O[C@@H]2C[C@H]3[C@@H]4CCC5=CC(=O)C=C[C@]5(C)[C@H]4[C@@H](O)C[C@]3(C)[C@]2(C(=O)CO)O1", "activity change, negative = cytotoxicity": "-14.9%"},
      {"smiles": "CC1(C)CC2C(C1)C(C)(O)C13CC1(COC3=O)C2O", "note": "(stereo not given)", "activity change, negative = cytotoxicity": "-11.5%"},
      {"smiles": "CC(=O)O[C@@H](CO[C@@H]1O[C@H](CO)[C@H](O)[C@H](O)[C@H]1O)[C@]1(C)C=C2CC[C@@H]3C(C)(C)[C@@H](O)CC[C@@]3(C)[C@@H]2CC1", "activity change, negative = cytotoxicity": "3.01% [at 17.3 µM]"},
      {"smiles": "COC(=O)C1=CO[C@@H](O[C@@H]2O[C@H](CO)[C@@H](O)[C@H](O)[C@H]2O)[C@H]2[C@@H]1C=C[C@@]21C=C([C@H](C)O)C(=O)O1", "outcome": "inactive [at 17.3 µM]"},
      {"smiles": "CC1(C)C2CC=C(COC3OC(COC4OCC(O)(CO)C4O)C(O)C(O)C3O)C1C2", "note": "(stereo not given)", "outcome": "inactive [at 17.3 µM]"},
      {"smiles": "CC(=O)O[C@H]1CC[C@@]2(C)C(CC[C@@H](C)[C@]23Cc2c(O)cc4c(c2O3)CN([C@@H](CCC(=O)O)C(=O)O)C4=O)C1(C)C", "note": "(stereo not given in full)", "outcome": "inactive [at 17.3 µM]"},
      {"smiles": "COc1cc2ncnc(N3CCC(Oc4cnc5ccccc5n4)C3)c2cc1OC", "note": "(stereo not given)", "Potency": "0.461 µM (active)"},
      {"smiles": "C[C@@H]1CC[C@]2(C(=O)OC3OC(CO)C(O)C(O)C3O)CC[C@]3(C)C(=CCC4[C@@]5(C)CC[C@H](O)[C@](C)(C(=O)O)C5CC[C@]43C)C2[C@]1(C)O", "note": "(stereo not given in full)", "outcome": "inactive [at 17.3 µM]"},
      {"smiles": "CC(C)CNCc1ccc(-c2ccccc2S(=O)(=O)N2CCCC2)cc1", "activity change, negative = cytotoxicity": "-23%"},
      {"smiles": "COc1ccc(CCO[C@@H]2O[C@H](CO[C@@H]3OC[C@H](O)[C@H](O)[C@H]3O)[C@@H](O)[C@H](O)[C@H]2O)cc1", "activity change, negative = cytotoxicity": "3.6% [at 17.3 µM]"}
    ]}
  ]
}
